# Bioassay records (PubChem BioAssay)
# PV pol inh: inhibitors of poliovirus RNA polymerase binding and polymerization; P03300; poliovirus polymerase elongation, fluorescence polarization; hits give low values; % elongation, % (compound at 16.7 µg/mL); actives 0.66% (n = 150,000); AID 588519; in the data active = % elongation below about 90%
# Mtb MbtI inh: blocks the Mycobacterium tuberculosis siderophore enzyme MbtI | inhibition, % (concentration not given with the values) | purified MbtI enzyme, fluorescence intensity read-out | actives 0.89% (n = 100,000) | AID 493033; in the data active = inhibition mostly above about 56%, no sharp cut-off; inactive = mostly below about 77%
# Target sequence (P9WFX0 whole entry, looked up): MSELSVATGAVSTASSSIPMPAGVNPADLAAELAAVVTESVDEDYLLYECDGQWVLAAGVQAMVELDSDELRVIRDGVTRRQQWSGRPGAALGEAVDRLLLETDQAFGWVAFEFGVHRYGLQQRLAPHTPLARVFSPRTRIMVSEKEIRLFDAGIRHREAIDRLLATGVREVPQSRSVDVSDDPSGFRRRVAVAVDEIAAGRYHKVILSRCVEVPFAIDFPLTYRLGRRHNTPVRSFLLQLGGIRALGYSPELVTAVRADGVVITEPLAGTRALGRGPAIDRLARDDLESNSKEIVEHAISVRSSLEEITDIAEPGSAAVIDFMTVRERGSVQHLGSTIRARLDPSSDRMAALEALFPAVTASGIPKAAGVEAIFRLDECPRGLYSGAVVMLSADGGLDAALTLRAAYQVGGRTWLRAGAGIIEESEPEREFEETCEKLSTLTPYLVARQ
# AID504770: growth inhibitors of E. coli YBA685 in a screen for V. cholerae RctB (chromosome II replication) inhibitors | z-score (no concentration beside the values) | actives 0.27% (n = 130,000) | E. coli YBA685 rctB-dependent plasmid, OD600 growth, 3 h; hits give low values | AID 504770; in the data active = z-score below about -2, passing the limit was not always enough
# MenB inh: blocks the Mycobacterium tuberculosis MenB enzyme; P9WNP5; MenB enzyme assay, absorbance read-out; inhibition, % (concentration not given with the values); actives 0.43% (n = 100,000); in the data active = inhibition above about 21%, passing the limit was not always enough
# Hits are given with their value; n = inactive; x = no result given. Rows were chosen to be rich in hits. Some 1.4% of all compounds tested hit in one or more screens of this group.
SMILES,PV pol inh,Mtb MbtI inh,AID504770,MenB inh
Cc1ccc2c(c1)n([O-])c1c([n+]2=O)CCCC1,n,n,n,n
COc1cc(/C=C/C(=O)NC2CCCCC2)cc(S(=O)(=O)NCc2ccco2)c1OC,n,n,n,n
CC1(C)CCC2=C(O1)c1ccccc1C(=O)C2=O,89.0,n,x,n
CCn1c(COc2ccc(C)cc2)nnc1SCC(=O)N1CCCc2ccccc21,n,n,n,n
O=C(Nc1ccccc1)Nc1ccc2nnsc2c1,n,n,n,n
CCC(=O)C1=C(c2ccc(F)cc2)N(C(=O)CC)n2cnnc2S1,86,x,x,x
S=c1[nH]nc(COc2ccccc2Cl)o1,n,x,n,n
CC(c1n[nH]c(=S)n1Cc1ccccc1)N(C)C (stereo not drawn),n,59,n,n
Cc1ccc(Oc2ncccc2NC(=O)c2ccco2)c2c1CCC2,x,x,n,x
O=C(CC1OC(=O)c2ccccc21)c1ccccn1 (stereo not drawn),x,x,n,x
Cc1ccc(S(=O)(=O)NC(C)C(=O)N2CCN(c3cccc(Cl)c3)CC2)cc1 (stereo not drawn),n,n,n,n
O=C(CC12CC3CC(CC(C3)C1)C2)NCC(=O)N1CCN(Cc2ccccc2)CC1,n,n,n,n
CCOC(=O)c1c(NC(=O)COc2ccc(C(C)(C)C)cc2)sc2c1CCCC2,n,x,x,x
CCOC(=O)Cn1cnc2sc(C(=O)OCC)c(C)c2c1=O,n,n,n,47.7
CC(=O)N1CCN(C(=S)c2ccc(-c3ccc(C)cc3)o2)CC1,n,n,n,n
CCN1CCC(NCc2ccccc2Cl)CC1,n,n,n,n
O=c1[nH]c(NCCO)c(I)c(=O)[nH]1,x,68.1,n,x
O=C1C=C(Nc2ccccc2)C(=O)c2ccccc21,n,n,n,n
CC1=C(C)C(=O)C(NCc2ccccn2)=CC1=O,66,n,n,n
CC(C)C(=O)Nc1nnc(-c2ccccc2)s1,87,x,n,n
CC(C)N(C)NC(=S)Nc1ccccc1,n,n,n,41
O=C(CNc1ccccc1)N/N=C/c1ccc(O)cc1,n,n,n,n
CCN1CCN(CCCNC(=O)c2cc3cc4ccc(Cl)cc4nc3o2)CC1,n,n,-2.3,n
CCn1cc(C(=O)NCC(C)C)c(=O)c2cc(F)c(N3CCN(C(=O)c4ccco4)CC3)cc21,n,n,n,n
O=C(CCc1ccc(S(=O)(=O)N2CCOCC2)cc1)N/N=C/c1ccco1,n,n,n,n
SMILES,PV pol inh,Mtb MbtI inh,AID504770,MenB inh
CCOC(=O)c1cccc(NC(=O)c2c(C)nn(-c3ccccc3)c2-n2cccc2)c1,n,n,n,n
O=c1[nH]sc2ccccc12,n,n,n,51
Nc1nc(SCC(=O)c2ccc(Cl)cc2)n[nH]1,x,x,-2.65,x
N#Cc1ccc(C(=O)OC2CCCCC2=O)cc1 (stereo not drawn),n,n,n,n
CCOC(=O)c1[nH]c(=O)[nH]c1CSc1ccccn1,n,91,n,n
O=S(=O)(c1ccc(=S)[nH]c1)N1CCCCCC1,n,95,n,n
O=C(/C=C(\O)c1ccc(Cl)cc1)C(F)(F)F,n,n,-4.3,n
Nc1nc2c(s1)CCc1c-2cnn1-c1ccccc1,42.0,x,n,n
Brc1ccc(Oc2ccc(Nc3nc4ccccc4o3)cc2)cc1,n,n,n,n
CCN(CC)c1cc(-c2cccs2)nc(SCC(=O)c2cccs2)c1C#N,77.0,x,n,n
CCN(CC)c1ccc(NC(=S)Nc2ccc(S(N)(=O)=O)cc2)cc1,n,62.6,n,n
COc1cc(CNc2ccccc2)ccc1OCC(N)=O,n,n,n,n
Cc1cc2oc(=O)cc(CSc3ncccn3)c2cc1Cl,n,n,-3.1,n
COc1ccccc1CNC(=O)Cn1c(=O)cnc2ccccc21,n,n,n,n
O=C(c1cnccn1)N(Cc1ccc(Cl)cc1)Cc1cc2cc3c(cc2[nH]c1=O)OCCO3,n,n,n,25
Cc1cc(=S)nc(-c2ccccn2)[nH]1,n,81,n,n
Cc1ccc(S(=O)(=O)N(C)c2ccccc2)cc1,n,n,n,n
CCn1c(Cn2nnc3ccccc3c2=O)nc2cc(S(=O)(=O)N(C)C)ccc21,n,n,n,n
COc1ccc(NC(=O)c2oc3ccccc3c2NC(=O)Cc2coc3c(C)c(C)ccc23)cc1,-10.0,x,x,x
O=C1C=CC(=O)N1c1cccc(Cl)c1,n,100.5,-4.05,n
CSCc1nc2sc(C(=O)NC3CC3)c(C)c2c(=O)[nH]1,n,n,n,n
CCOc1ccccc1C(=S)N1CCOCC1,n,74,n,n
Cc1oc2c(c1C(=O)NCc1ccccc1)C(=O)c1ccccc1C2=O,n,n,n,n
Cc1nc2c3ccccc3nc(NNC(=O)CCC(=O)N3CCN(c4ccccc4)CC3)n2n1,85,x,x,x
O=C1NC(=S)N(c2ccccc2)C(=O)/C1=C/C=C/c1ccco1,n,n,n,n
SMILES,PV pol inh,Mtb MbtI inh,AID504770,MenB inh
CCN(CC)NC(=S)Nc1ccccc1,n,n,n,n
C=CCSc1nnc(NC(=O)c2cn(-c3ccccc3)nc2-c2ccccc2)s1,n,n,n,n
CCCn1c(NC(=O)Cc2coc3ccc4ccccc4c23)nc2ccccc21,n,n,n,n
COc1c(O)cc2c(c1O)C1OC(CO)C(O)C(O)C1OC2=O (stereo not drawn),n,n,x,43
COc1ccccc1CN(C)CCN,n,n,n,74.6
Cc1c(P(=S)(N2CCOCC2)N2CCOCC2)cc(C#N)n1C,80.0,93.5,n,n
CCN1CCCC1CNc1ncnc2c1cnn2-c1ccc(C)cc1 (stereo not drawn),n,n,n,n
FC(F)(F)c1cccc(NCn2c(=S)oc3ccc(Cl)cc32)c1,n,x,n,n
O=C(NCCCN1CCCC1)c1cc2cc3ccc(Cl)cc3nc2o1,x,x,n,x
COc1ccc(NC(=O)c2sc(=S)n3c2[nH]c(=O)c2ccccc23)cc1,n,94.4,n,n
COC(=O)c1cn(NC(=O)/C(C)=C/c2ccccc2)c(=O)c2ccccc12,x,n,x,x
O=C(O)c1cccc(S(=O)(=O)N2CCCCC2)c1,n,n,n,n
O=C(/C=C/c1cc(Cl)c2c(c1)OCCO2)N1CCCN(S(=O)(=O)c2ccc(F)cc2)CC1,n,n,n,n
O=C(c1cc2ccccc2oc1=O)N1CCCC1,n,n,n,n
CC(=O)Nc1ccc(NC(=O)C(C)OC(=O)c2c(F)cccc2F)cc1 (stereo not drawn),n,n,n,x
CCN(CC)Cc1cc(Nc2ccnc3cc(Cl)ccc23)ccc1O,n,n,x,n
NC(=O)C1Cc2ccccc2CN1C(=O)CSc1nnc(-c2ccco2)n1Cc1ccccc1 (stereo not drawn),n,n,n,n
Cc1cc(N2CCOCC2)cc(C)[n+]1[O-],n,n,n,45.8
